# Assay outcomes: PubChem BioAssay, National Center for Advancing Translational Sciences (NCATS)
# KDM5B inhibitor: KDM5B demethylase inhibition; Q9UGL1; KDM5B demethylase, FDH-coupled NADH fluorescence (FDH is formaldehyde dehydrogenase); Potency, µM (doses to about 57.7 µM), most hits filed as inhibitors; actives 2.6% (n = 220,000); active = well fitted inhibition curve with a large enough effect; also: 0% is about no effect; nearly all actives have a fitted effect of over 70% in size
# Target sequence (Q9UGL1 whole entry, looked up): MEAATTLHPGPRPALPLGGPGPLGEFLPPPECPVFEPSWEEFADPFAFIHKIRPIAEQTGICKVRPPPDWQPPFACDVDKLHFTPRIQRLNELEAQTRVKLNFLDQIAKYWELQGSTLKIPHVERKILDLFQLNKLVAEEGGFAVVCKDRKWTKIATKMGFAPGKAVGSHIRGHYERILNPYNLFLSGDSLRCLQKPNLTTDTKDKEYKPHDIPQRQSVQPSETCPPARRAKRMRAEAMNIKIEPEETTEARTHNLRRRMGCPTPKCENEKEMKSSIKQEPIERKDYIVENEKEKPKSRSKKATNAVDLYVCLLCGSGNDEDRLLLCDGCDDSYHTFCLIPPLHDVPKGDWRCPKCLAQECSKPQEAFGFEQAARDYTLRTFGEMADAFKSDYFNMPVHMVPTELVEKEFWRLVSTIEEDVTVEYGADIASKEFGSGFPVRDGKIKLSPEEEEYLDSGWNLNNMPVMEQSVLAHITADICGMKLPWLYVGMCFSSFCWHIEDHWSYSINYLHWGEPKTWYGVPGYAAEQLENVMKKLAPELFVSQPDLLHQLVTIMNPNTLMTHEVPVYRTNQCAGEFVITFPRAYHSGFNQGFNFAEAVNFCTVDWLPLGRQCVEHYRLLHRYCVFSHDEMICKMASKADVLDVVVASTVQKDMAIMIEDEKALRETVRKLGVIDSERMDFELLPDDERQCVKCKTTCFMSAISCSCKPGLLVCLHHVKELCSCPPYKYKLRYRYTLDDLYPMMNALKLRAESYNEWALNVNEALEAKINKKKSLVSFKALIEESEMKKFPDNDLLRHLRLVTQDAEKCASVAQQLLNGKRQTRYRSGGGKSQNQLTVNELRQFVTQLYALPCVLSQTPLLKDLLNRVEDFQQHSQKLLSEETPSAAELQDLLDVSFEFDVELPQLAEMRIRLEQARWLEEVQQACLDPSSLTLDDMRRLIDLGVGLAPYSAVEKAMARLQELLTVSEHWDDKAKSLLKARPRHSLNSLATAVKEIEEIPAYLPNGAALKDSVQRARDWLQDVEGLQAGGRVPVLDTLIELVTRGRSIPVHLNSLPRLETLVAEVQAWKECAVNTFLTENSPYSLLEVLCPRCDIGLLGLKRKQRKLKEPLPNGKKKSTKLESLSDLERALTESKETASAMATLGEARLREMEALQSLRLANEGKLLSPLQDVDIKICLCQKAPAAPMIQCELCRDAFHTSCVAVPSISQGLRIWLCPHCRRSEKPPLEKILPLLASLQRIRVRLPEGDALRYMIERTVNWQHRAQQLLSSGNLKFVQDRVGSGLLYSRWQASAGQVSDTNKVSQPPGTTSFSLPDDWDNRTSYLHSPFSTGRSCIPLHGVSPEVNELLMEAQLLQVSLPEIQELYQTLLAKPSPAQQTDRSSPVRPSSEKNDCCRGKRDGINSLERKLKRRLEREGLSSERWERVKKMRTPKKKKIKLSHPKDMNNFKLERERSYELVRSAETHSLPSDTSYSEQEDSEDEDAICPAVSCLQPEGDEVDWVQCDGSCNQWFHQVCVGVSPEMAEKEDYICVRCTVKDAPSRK
#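 Coupled FDH/NAD⁺ fluorescence readout. KDM5BΔAP 200 nM final; compound titration, 10 min RT preincubation; substrate mix 12.5 µM H3K4me3, 25 µM 2-OG, 50 µM Fe(II), 100 µM ascorbate, 0.25 mM NAD⁺, 0.25 U/mL FDH; ΔRFU over 30 min.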
# * = called active by the depositor; i = inactive. Shown is part of a subset that was picked to be rich in hits. Potency is read from the fitted curve at half-maximal effect.
SMILES,KDM5B inhibitor
Cc1ccc(CNC(=O)c2cc(-c3ccc(C)cc3)nc3n[nH]c(-c4ccc(F)cc4)c23)cc1,i
COc1ccc(-c2ccc3ncc(Nc4cccnc4OC)n3n2)cn1,i
O=C(c1ccccc1)N1CCCC2(C1)Nc1cccnc1NC2=NCc1ccccc1 (configuration not stated),28µM*
COCc1nc2nc(-c3ccccc3)c(-c3ccc([S+](C)(=O)[O-])cc3)cc2n1C,35µM*
CCOC(=O)CSc1nc2c(c(=O)n(C)c(=O)n2C)n1Cc1ccc(C)cc1,i
COc1ccc(C(=O)N2C[C@@H]3C[C@H](C2)c2ccc(-c4ccc5ccccc5c4)c(=O)n2C3)cc1,28µM*
Cc1ccc(CN[C@@H]2CO[C@H](CNC(=O)c3ccccc3)[C@H]2O)cc1,i
Cn1nc(C(=O)NC2CCCc3c2[nH]c2ccccc32)c2ccccc2c1=O (configuration not stated),25µM*
Cc1ccc(Cn2c(SCC(=O)NC(C)(C)C)nc3c(sc4ncccc43)c2=O)cc1,i
O=C(CC1CC2CCC1C2)OCC(=O)c1ccc2c(c1)OCO2 (configuration not stated),i
CCc1cc(=O)[nH]c(-n2nc(C)cc2NC(=O)c2ccccc2Br)n1,i
Cc1ccc(C(=O)NC2(C(F)(F)F)C(=O)Nc3c2c(=O)[nH]c(=O)n3Cc2ccco2)cc1 (configuration not stated),i
NC(=O)[C@H](CC1CCCCC1)NC(=O)[C@@H]1CN(C(=O)Nc2ccccc2)CCN1C(=O)C1CCNCC1,i
O=C(Nc1ccc(N2CCOCC2)cc1)C1CCN(c2cn[nH]c(=O)c2)C1 (configuration not stated),i
Cc1ccc(Cn2c(NCCc3ccc(F)cc3)nc3c2c(=O)n(C)c(=O)n3C)cc1,i
Cc1cc(C)cc(NC(=S)NC2CCCC(C)C2C)c1 (configuration not stated),i
O=C(NCc1ccco1)c1ccc2c(c1)n(Cc1ccc(F)cc1)c(=O)c1ccnn12,28µM*
FC(F)(F)c1cccc(-c2noc(-c3ccc(Br)cc3)n2)c1,i
c1ccc(CCN(Cc2ccccc2)Cc2ccc(OCc3ccccc3)cc2)cc1,i
CCOc1ccccc1CNC(=O)c1cc2n(n1)CC(c1ccc3c(c1)OCO3)OC2 (configuration not stated),32µM*
c1ccc2c(-c3nn4c(C5CCCCC5)nnc4s3)c[nH]c2c1,i
Fc1cccc(Nc2ncc(-c3cccnc3)c3c2OCC3)c1,32µM*
Cn1c2c(c3ccccc31)CN(C(=O)Nc1ccccc1)CC2,22µM*
COCc1cn(C[C@H]2C[C@@H](NC(=O)c3cnccn3)[C@H](O)[C@@H]2O)nn1,i
O=C(NC1CCC(C(F)(F)F)CC1)c1ccc(Cl)nc1 (configuration not stated),i
SMILES,KDM5B inhibitor
CN(C)CC(=O)Nc1ccc2n(c1=O)C[C@H]1C[C@@H]2CN(C(=O)c2ccc(-c3ccccc3)cc2)C1,i
Cn1cc(CN2CCNc3cnc(-c4ccccc4)cc3C2)cn1,28µM*
CCn1cc(CN2CCCCCNC(=O)[C@@H]3CCC[C@@H]32)c(C)n1,i
CCc1ccc(Nc2nnc(SCC(=O)Nc3ccnn3C3CCCC3)s2)cc1,i
O=C(c1cccc2[nH]ccc12)N1CC(Oc2cccc(-c3nc(-c4ccccc4)no3)c2)C1,25µM*
COc1cc2c(cc1OC)C(C[C@H]1CN(C(=O)C(C)(C)C)CC[C@H]1CC(=O)O)=NCC2,i
Cc1cccc(C2CC(=O)c3cnn(-c4nc5ccccc5[nH]4)c3C2)c1 (configuration not stated),i
CCc1ccc(CNC(=O)c2cc3n(n2)CC(c2ccc4c(c2)OCO4)OC3)cc1 (configuration not stated),25µM*
CC(C)NC(=O)[C@@H]1C[C@@H](NC(=O)c2ccon2)CN1Cc1cccnc1N,i
Cn1c(C(=O)NCCc2cnc[nH]2)nc2nc(-c3ccccc3)c(Cl)cc21,35µM*
Fc1ccc2nc([C@H]3CCN(Cc4ncc[nH]4)C3)[nH]c2c1,28µM*
COc1ccc(OC)c(S(=O)(=O)N2CCCCCCNC(=O)CC2)c1,i
CCCCn1c(SCC(=O)NC(C)(C)C)nc2ccccc2c1=O,i
C=CCNC(=O)C1CCN(Cc2ccc(F)cc2)CC1,i
C=CCSc1nc2c(c(=O)[nH]c(=O)n2C)n1CCOC,i
O=C(Nc1ccc2oc(-c3ccccc3)cc(=O)c2c1)c1ccccc1,i
O=C(CCC1CCN(C(=O)c2ccccc2)CC1)NCCCN1CCCc2ccccc21,10µM*
CNC(=O)c1ccc(Cn2ccn3nc4c(c3c2=O)CCCC4)cc1,i
N#Cc1cc([N+](=O)[O-])ccc1NC(=O)COC(=O)C1(c2ccccc2F)CCCC1,i
COc1ccc2cc(C(=O)N3CCc4nn(C)c(=O)n4CC3)[nH]c2c1,25µM*
Cc1cc2cc(-c3c(C)noc3C)nc(NCCN(C)C)c2o1,i
Cc1nn2c(c1-c1cccnc1N1CCOCC1)N(Cc1ccccc1F)CCC2,i
CNS(=O)(=O)c1ccc(-c2nc(-c3ccccc3OC(C)C)no2)o1,i
Cc1ccc(-n2nnc(C(=O)NCc3ccccn3)c2C)cc1F,i
O=C(Cn1c(=O)[nH]c2c(-c3ccccc3F)c[nH]c2c1=O)NCc1ccc2c(c1)OCO2,i
SMILES,KDM5B inhibitor
CCCCNC(=O)c1cccc(C(=O)NCCCC)n1,i
O=C1NC(=NC2CCCCC2)C2(CCN(Cc3ccc(F)cc3)CC2)N1c1cc(F)cc(F)c1,i
Cc1cc(-c2cc3c(cn2)CN(Cc2cccc(F)c2)CCN3)ccn1,i
O=C(NCc1cccs1)c1ccc2c(c1)n(Cc1cccc(F)c1)c(=O)c1ccnn12,28µM*
CC(C)c1ccc(CNC(=O)C2CCN(c3cc(C(F)(F)F)ncn3)CC2)cc1,i
COc1ccc2nc(C(=O)Nc3ccccc3OC)ccc2c1,i
CC1(c2ccccc2)N(Cc2ccccc2)C(=O)OC12CCN(C(=O)Cc1cccc(F)c1)CC2 (configuration not stated),i
c1ccc(-c2noc(Nc3ccc4c(c3)OCCO4)n2)cc1,i
CSc1ccccc1C(=O)NCc1coc(-c2cccs2)n1,i
FC(F)(F)c1ccc(/C=N/Nc2c(Cl)cc(Cl)cc2Cl)cc1,i
Cc1ccc(CN(C)C(=O)CCc2ccc(C#N)cc2)o1,i
Cc1noc(C)c1CN1CCc2nc(C(=O)NCc3ccccc3)oc2CC1,i
COc1ccc2c(c1)C(C[C@H]1CN(C(=O)C(C)(C)C)CC[C@H]1CC(=O)O)=NCC2,35µM*
Cc1noc([C@@H]2C[C@H](NC(=O)Nc3ccccc3)CN2C)n1,i
O=C1CC2(CCN(Cc3cccnc3)CC2)Oc2ccccc21,35µM*
CCC(C)(CNC(=O)c1cc(-c2ccccc2)on1)N1CCOCC1 (configuration not stated),i
O=C1[C@@H]2C[C@@H](CN2C(=O)c2ccno2)Oc2ccccc2N1Cc1ccc(OC(F)(F)F)cc1,i
CN(CC(=O)NC(=O)NC1CC1)c1ccc(C(C)(C)C)cc1,i
